Consider 35 compounds from PubChem BioAssay AID602449 (Sanford-Burnham Center for Chemical Genomics, 2012).

Out of some 360,000 compounds screened, about 5,000 (1.4%) were called active. The full list was thinned out, with actives kept by preference. Unmarked numbers belong to inactive results.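 The calls were made as follows: active = inhibition of 50% or more, scaled per plate between neutral and stimulator controls; inactive = the rest.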

The nature of this test: blockers of Ca2+-induced mitochondrial swelling – biochemical, isolated mouse mitochondria, absorbance, primary screen (AID 602449).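 Also: 0% = DMSO wells given calcium and 100% = 1 mM EGTA wells.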 The note with it: 30 min, at 10 µM, hits give high values.
As a reminder, the inhibition is the drop in the measured response relative to a control, in per cent. For the compound `CC(Cc1ccccc1)NCCC(c1ccccc1)c1ccccc1` (stereo not given), the inhibition was 104% (active).
In the case of `CSc1ccc(C(=O)C2CCCN(Cc3ccn[nH]3)C2)cc1` (stereo not given) it was 1.7%.
In the case of `O=C(CCCn1c(=O)[nH]c2cc(Cl)ccc2c1=O)N1CCC2(CC1)OCCO2` it was 1.1%; in that of `CCCCC(=O)N/N=C/c1c(O)n(CCC2=CCCCC2)c(=O)[nH]c1=O`, -4.5%; in that of `O=C(Nc1cccc2ccccc12)N1CCC2(CC1)OCCO2`, 0.6%.
In the case of `CC(=CCOc1ccc2ccc(=O)oc2c1)C1=CC(=O)C(C)(C)O1` it was 1.5%.
As to `CCN(CC)CCOC(=O)c1cc2cc(COC)ccc2o1`, the inhibition is -3.6%.
Then `C[C@H]1CN([C@@H](C)CO)C(=O)CCCn2nncc2CO[C@H]1CN(C)C(=O)Oc1ccccc1`, with 0.9%; and `COc1c(O)ccc2c1-c1c3c(cc4c1C(C2)N(C)CC4)OCO3` (stereo not given), with -0.5%.
Then `CCOc1cccc(=NC2CCCCC2)c2c(C)[nH]c(C)c12`, with 62.7% (active).
In the case of `COc1ccc(C2NCc3ccc4c(c3-n3cccc32)OCO4)cc1OC` (stereo not given), the inhibition was 68% (active).
Then `CC(=O)NCC1=C(c2ccc3ccccc3c2)C[C@@H]2CC[C@H]1N2Cc1ccco1`, with -0.6%; and `O=C1C2CCN(CC2)C1(CO)CO`, with -0.5%; and `Cn1c(O)c(C=NCCCC(=O)O)c(=O)n(C)c1=O`, with 1.1%.
Then `CCCCC(=O)N/N=C/c1c(O)n(CC)c(=S)n(CC)c1=O`, with 58% (active).
In the case of `O=C(CN1CCCCC1)Nc1ccc(Br)cc1C(=O)c1ccccc1Cl` it was 1.1%; in that of `C=CCn1c(O)c(/C=N/N2CCOCC2)c(=O)[nH]c1=S`, -1.7%; in that of `CCCCn1c(O)c(C(CC)=NCc2ccco2)c(=O)[nH]c1=O`, -0.1%.
Consider `COc1ccc2c(c1)[C@]13CCCCC1C(C2)N(C)CC3` (stereo not given in full), for which the inhibition is -3%.
Then `CCCCCCN=C(CC)c1c(O)n(CCCC)c(=O)[nH]c1=O`, with 79.8% (active); and `Cc1ccc(C2CN(C)CC2C(=O)c2ccc(F)cc2)cc1` (stereo not given), with -0.4%; and `CCC(=NCCCO)c1c(O)n(-c2ccc(OC)cc2)c(=O)[nH]c1=O`, with 2.3%.
In the case of `CCN(CC)C(=O)c1ccc(NC(=O)c2sccc2-c2ccccc2)cc1` it was 0.3%; in that of `Cc1cccc(-n2c(O)c(C=NC34CN5CN(CN(C5)C3)C4)c(=O)[nH]c2=O)c1`, 2.5%.
In the case of `CCCCCCCCCCCCn1ccc(=N)cc1` it was 68.6% (active); in that of `O=C1/C(=C\c2ccc3c(c2)OCO3)N2CCC1CC2`, -0.8%.
As for `c1ccc(C2NCc3ccccc3-n3cccc32)cc1` (stereo not given), the inhibition was 0.4%.
In the case of `COc1ccc(-c2nc(CS(=O)CC(=O)N3CCC4(CC3)OCCO4)c(C)o2)cc1` (stereo not given) it was 1%.
In the case of `O=c1c2ccccc2nc(-c2ccc(Cl)cc2Cl)n1-c1ccncc1` it was 0.3%; in that of `Cc1ccnc(-n2c(C)cc(/C=C3\C(=O)NC(=S)N(C)C3=O)c2C)c1`, 6.4%; in that of `O=Cc1cn(Cc2ccc(F)cc2Cl)c2ccccc12`, 60.7% (active).
Take `CCOc1ccc(C2SCC(=O)Nc3c2c(C)nn3C2CCOC(C)(C)C2)cc1` (stereo not given): the inhibition was 0.4%.
As for `Cn1c(O)c(C=Nc2ccc3c(c2)CCC3)c(=O)n(C)c1=O`, the inhibition is -1.3%.
Then `O=C(NCC1=C(c2ccc3ccccc3c2)C[C@@H]2CC[C@H]1N2Cc1ccco1)c1cccs1`, with -1.7%; and `Cc1ccsc1C(=O)C1CCCN(Cc2ccc(O)cc2)C1` (stereo not given), with 0.1%.
